Assay outcomes: PubChem, several laboratories
Sampled rows, rich in hits. Any-hit rate of the full collection: about 4.2%.
TIM10 inh = growth inhibitors of isogenic TIM10 control yeast, primary screen, counter-screen for tim10-1 yeast inhibitor project, luminescence, uHTS. S. cerevisiae TIM10 strain growth, BacTiter-Glo luminescence, 24 h. inhibition, % at 10 µM. 330,000 tested, 1.4% active. AID 463195, 2010;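 active means inhibition of 40% or more at the single tested concentration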;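 further: wild-type TIM10 isogenic control strain grown at permissive 25 °C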
NALP1 yeast inh = NALP1 inflammasome inhibitors in reconstituted yeast, colorimetric, S. cerevisiae, triplicate retest. S. cerevisiae NALP1/ASC/caspase-1 growth, X-gal OD620, 72 h. inhibition, % at 10 µM. 280,000 tested, 0.61% active. AID 2071, 2009; in the data active means inhibition mostly above about 24%, no sharp cut-off; inactive means mostly below about 32%
V-ATPase pHluor = regulators of yeast V-ATPase proton pumping, primary screen, pHLuorin cytosolic pH fluorescence. 350,000 tested, 0.37% active. S. cerevisiae. AID 504577, 2011. response, % at 10 µM; in the data active means response mostly above about 7.3%, no sharp cut-off; inactive means mostly below about 5.4%; further: actives read high
tim23-1 inh = growth inhibitors of tim23-1 mutant yeast, primary screen, luminescence, uHTS; S. cerevisiae tim23-1 growth, BacTiter-Glo luminescence, 24 h; inhibition, % at 20 µM; 330,000 tested, 1.3% active; AID 463212, 2010;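 active means growth inhibition of the mutant yeast at or above 50%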;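 further: temperature-sensitive mutant grown at 25 °C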
tim10-1 inh = growth inhibitors of tim10-1 mutant yeast, primary screen, luminescence, uHTS. AID 463190, 2010. 330,000 tested, 2.2% active. S. cerevisiae tim10-1 ts strain growth, BacTiter-Glo, 24 h. inhibition, % at 20 µM;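 active means inhibition of at least 40%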;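 further: mutant grown at 25 °C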
NALP3 yeast inh = NALP3 inflammasome inhibitors in reconstituted yeast, primary screen, luminescence, uHTS. Yeast reconstituted NLRP3/ASC/caspase-1, beta-gal luminescence, 24 h. 330,000 tested, 0.39% active. AID 2825, 2010. inhibition, % at 10 µM;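 active means inhibition of 50% or more; inactive means inhibition below 50%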
tim10-1 confirm = growth inhibitors of tim10-1 mutant yeast, confirmation, single concentration, luminescence, S. cerevisiae. shares compounds with tim10-1 inh. S. cerevisiae tim10-1 ts strain growth, BacTiter-Glo, 24 h. inhibition, % at 20 µM. 7,400 tested, 56% active. AID 463213, 2010;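 active means inhibition of yeast growth at or above a set limit in either of two repeat tests at 20 µM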;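 further: tim10-1 mutant grown at permissive 25 °C to find synthetic lethal compounds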
Each line names hits and unclear results; the compound was inactive in the other large screens (follow-up assays come after a bar, where shown).

Cc1ccccc1OCC(=O)Nn1c(COc2ccccc2)nc2ccccc2c1=O	tim10-1 inh 45.5 | tim10-1 confirm inactive
CC1CCCCN1C(=O)c1ccc(C(=O)c2ccccc2)cc1 (configuration not stated)	none (no result: NALP1 yeast inh)
CCCn1c(NC(=O)c2ccc(Cl)c(S(=O)(=O)N3CCCC3)c2)nc2ccccc21	tim10-1 inh 44 | tim10-1 confirm 31
Cc1onc(-c2ccccc2)c1C(=O)N=C(N)c1ccc(C(F)(F)F)cc1	none
Cn1c(NCc2c(O)ccc3ccccc23)nc2ccccc21	tim10-1 inh 45.4 | tim10-1 confirm 33.1
Cn1c(-c2ccsc2)c(-c2cccs2)c2cc(-c3ccc4cc[nH]c4c3)ccc21	none (no result: NALP1 yeast inh)
CCCOC(=O)c1ccc(NC(=O)c2c(Cl)ccc(Cl)c2OC)cc1	tim10-1 inh 48 | tim10-1 confirm 32
CN(C)CCNC(=O)C(c1ccccc1)c1ccccc1	none
Cc1nc2c(Cl)c(C)nn2c2c1CCC2	tim10-1 inh 41 | tim10-1 confirm inactive
O=C1C=C(c2ccccc2)C(=O)N1Nc1ccccc1	none
O=C1C=C(c2ccc(-c3ccccc3)cc2)C[C@@H](c2ccc(F)cc2)C1	none (no result: NALP1 yeast inh)
O=[N+]([O-])c1cc2c(c(CSc3ncccn3)c1)OCOC2	none
CCCOc1ccc(C(=O)N2CCN(c3ccc(N)cc3Cl)CC2)cc1	tim10-1 inh 48 | tim10-1 confirm 35
COc1ccccc1NC=C1C(=O)OC2(CCCCC2)OC1=O	tim10-1 inh 40 | tim10-1 confirm inactive
O=C(Nc1nc(-c2ccccn2)cs1)c1ccc(Cl)s1	NALP1 yeast inh 98, tim10-1 inh 51 | tim10-1 confirm inactive
COc1ccc(C(O)P(=O)(OC(C)C)OC(C)C)c(OC)c1 (configuration not stated)	none
COc1ccc(-c2nc(-c3ccccn3)no2)cc1	tim10-1 inh 49 | tim10-1 confirm 56
O=C(Nc1ccc(OCc2ccccc2)cc1)Nc1ccccc1C(=O)NCCCN1CCOCC1	none
CCN(C(=O)COC(=O)c1cccc(-n2cnnn2)c1)C1CCCCC1	none
CCOC(=O)c1ccc(NC(=O)CC2COc3ccccc3O2)cc1 (configuration not stated)	tim10-1 inh 41 | tim10-1 confirm inactive
CCCCCCCNC1=CC(=O)CC(c2ccco2)C1 (configuration not stated)	tim10-1 inh 50 | tim10-1 confirm inactive
Cc1c[n+]([O-])cc(C)c1[N+](=O)[O-]	none (no result: TIM10 inh, NALP1 yeast inh, tim23-1 inh, tim10-1 inh, NALP3 yeast inh)
Cc1ccc(C(C)C)cc1C(=O)CC1(O)C(=O)N(C)c2ccccc21 (configuration not stated)	tim10-1 inh 42 | tim10-1 confirm 32
CN(C)C(=S)N=c1ssc(=S)n1Cc1cccnc1	none (no result: TIM10 inh, NALP1 yeast inh, tim23-1 inh, tim10-1 inh, NALP3 yeast inh)
O=C(Nc1ccc(Cl)cc1)N(CCCN1CCOCC1)Cc1cccs1	none
CCCOc1ccc(NCC(=O)Nc2ccc(C)cc2C)cc1	none
CN(C)/C=C/C(=O)c1ccc([N+](=O)[O-])c(CS(=O)(=O)c2ccc(Cl)cc2)c1	none
CC(=O)c1sc(N/N=C2\CC3CCC2(C)C3(C)C)nc1C (configuration not stated)	tim10-1 inh 43.1 | tim10-1 confirm inactive
CCn1c(O)c(/C=C2\C=Nc3ccccc32)sc1=Nc1ccc(C)cc1	none
CNC(=O)COC(=O)/C=C/c1cn(-c2ccccc2)nc1-c1ccc2c(c1)OCCO2	tim10-1 inh 41 | tim10-1 confirm 29
CCN(CC1COc2ccccc2O1)C(=S)Nc1ccccc1 (configuration not stated)	tim10-1 inh 44 | tim10-1 confirm 15
COc1ccc(Cl)cc1NC(=O)CSc1nc(C)cc(C)n1	tim10-1 inh 41 | tim10-1 confirm inactive
